KDM5B inh = blocks human KDM5B histone demethylase activity | KDM5B demethylase, FDH-coupled NADH fluorescence (FDH is formaldehyde dehydrogenase) | 220,000 compounds, 2.6% hits | Potency, µM (highest dose often 57.7 µM), usual class: inhibitors | Q9UGL1 | AID 1347165; active means well fitted inhibition curve with a large enough effect; further: nearly all actives have a fitted effect of over 70% in size
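Inhibition is measured as reduced NADH fluorescence generation from FDH coupling to formaldehyde release. Truncated KDM5BΔAP at 200 nM final acts on H3K4me3 peptide (12.5 µM in substrate mix) in pH 7.5 HEPES buffer with Tween-20, 30 min, room temperature.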
Each line names hits and unclear results; the compound was inactive in the other large screens. This excerpt belongs to a sample that is enriched for hits.

COc1cc(C(=O)OCC(=O)NC(=O)NCc2ccco2)cc(OC)c1C	none
C#CCNC(=O)c1nc(-c2ccc(F)cc2)c2ccccn12	none
CCn1ncc(CN2CCCC(C(=O)N3CCN(c4ccccn4)CC3)CCNC(=O)CC2)c1C (centres undefined)	KDM5B inh 25µM
O=C(NCC1Cn2cccc2C(=O)N1Cc1ccccc1)c1ccsc1 (centres undefined)	none
COC(=O)c1ccc2c(c1)nc1n2[C@@H](CNC(=O)NC2CCCCC2)COC1	none
COc1cccc(-c2cc(C(=O)NCc3c(C)cc(C)[nH]c3=O)c3c(c2)ncn3C)c1OC	none
CN(C)Cc1ccc2c(c1)c(OC(C)(C)C(=O)NCCN1CCOCC1)nn2Cc1ccccc1	KDM5B inh 22.4µM
CC1=C[C@@H](CC#N)[C@H](C(C)C)C[C@H]1CC(=O)N1CCN(c2cnccn2)CC1	KDM5B inh 35µM
Cc1ccc(NS(=O)(=O)c2cc(-c3ccc4nnc(C)n4n3)ccc2C)cc1	none
COc1ccc(C2CC(=O)Nc3nc(N)sc32)cc1OC (centres undefined)	none
CN(C)c1cccc(-c2cnc(Nc3ccncc3)c3c2CCO3)c1	KDM5B inh 28.2µM
COc1ccc(N2CC(C(=O)N3CCC(C(=O)NCc4ccc(F)cc4)C3)NC2=O)cc1 (centres undefined)	none
O=C1CC2CCCC(C1)N2C(=O)c1ccc(Cl)cc1	none
CC(=O)NC1(C)CCCN(Cc2cc(-c3ccccc3)cs2)C1 (centres undefined)	none
CNC(=O)c1cc(-c2cccc(OC)c2OC)cc2c1OCCN2Cc1cccnc1	KDM5B inh 32µM
COc1ccc(-c2noc([C@@H]3CCCN3C(=O)c3ccc(OC)cc3C)n2)cc1	none
CCc1cc(C(=O)N[C@@H]2COCC[C@@H]2OCc2ccccc2)cc(=O)[nH]1	none
NCc1ccc(CN2CCCCC2)cc1	none
COc1ccc(-c2ccnc3nc(-c4ccccc4OC)nn23)cc1OC	KDM5B inh 28µM
O=C(Nc1ccccc1)C1(CCO)CCN(Cc2ccccc2)C1 (centres undefined)	none
O=C1CN(CC(=O)Nc2ccc(F)cc2F)CCN1	none
CC[C@@]1(O)CCN(C(=O)c2cccc(CCC(C)(C)O)c2)C[C@H]1O	none
C=CCNC(=O)c1ccccc1N	none
Cc1ccnn1CC(=O)N(Cc1ccncc1)Cc1cccc(OCCc2ccc(F)cc2)c1	none
CCN(CC)C(=O)[C@@H]1CCC[C@@H](NC(=O)c2ccc(C#N)cc2)CN(C)C(=O)C1	none
Cc1cccc(CN2CCCC3(CCN(c4cc(C)c5ccccc5n4)C3)C2=O)c1 (centres undefined)	KDM5B inh 28.2µM
CCOc1ccc(OCc2nc3ccccc3[nH]2)cc1	none
Cc1c(-c2ccccc2F)[nH]c2ccc(CNC(=O)C3CCNC3)cc12 (centres undefined)	KDM5B inh 28.2µM
CC(OC(=O)Cc1n[nH]c(=O)c2ccccc12)C(=O)NCc1ccccc1 (centres undefined)	none
CN(C)CCOCC1(C)COc2ccc(C(=O)Nc3ccc4[nH]ccc4c3)cc2N1 (centres undefined)	none
Cc1cc(C)cc(C(=O)NC2CCN(C(=O)c3cc4c(=O)[nH]c(C)cn4n3)CC2)c1	none
O=C1[C@H]2CN(Cc3cc(Cl)ccc3F)C[C@H]2C(=O)N1CCc1ccccc1	none
CN(C)c1ccc(C(=O)N2CCN3C(=O)c4cc(Br)ccc4NC(=O)[C@H]3C2)cc1	none
Cc1csc(Nc2ccc3c(n2)CN(Cc2ccc(F)cc2)C(=O)CO3)n1	none
Cc1ccc2oc(C(=O)NC3CCS(=O)(=O)C3)cc(=O)c2c1 (centres undefined)	none
C/C(=N/NC(=S)NCc1ccccc1)c1ccc(Cl)c(Cl)c1	none
CC(C)(C)NS(=O)(=O)c1ccccc1-c1nc(N)nc2c1CCC2	KDM5B inh 22.4µM
Cc1noc(-c2cn(C3CCN(C(=O)Cc4ccc(Br)cc4)CC3)nn2)n1	none
O=C(NCC1CC1)c1ccc2c(c1)OCCN(c1ccccc1)C2	none
CC(=Nc1ccc([N+](=O)[O-])cc1)N(C)C	none
COc1cccc(CC(=O)NCC(=O)N2CCCCCNC(=O)CC2c2ccccc2)c1 (centres undefined)	none
Cc1ccc(/C=C/C(=O)Oc2ccc(-c3ccc(C#N)cc3)cc2)o1	none
CCN(C)C(=O)C(C)N1CCc2onc(-c3ccc(-c4ccccc4)cc3)c2C1 (centres undefined)	KDM5B inh 25.1µM
COC(=O)[C@@H]1Cc2c([nH]c3ccccc23)[C@H]2C[C@@H](NCc3ccccc3)C[C@@H](c3ccccc3F)N21	KDM5B inh 4.47µM
O=C(O)C(c1c[nH]c2ccc(CO)cc12)N1CCN(Cc2cccs2)CC1 (centres undefined)	none
C=CCN(Cc1ccc(OC)cc1)C(=O)c1cc(=O)c2ccccc2o1	none
CC(C)N(Cc1ccccc1)Cc1nnc2cc(-c3nc(-c4ccccc4)no3)ccn12	KDM5B inh 28.2µM
COc1cccc(-c2cc3c(ccn3CC3CCN(C)CC3)c(N3CCOCC3)n2)c1	none
COc1ccc(NC(=O)c2n[nH]c(=O)c3ccccc23)cc1OC1CCCC1	none
Cc1ccc(N2CCN(C(=O)c3cc4ccccc4oc3=O)CC2)cc1Cl	none
CCOc1ccc(NC(=O)c2ccc(C)cc2)c2cccnc12	none
N#Cc1cccc(-c2ccnc(N[C@H]3CO[C@H]4[C@@H]3OC[C@@H]4NC(=O)C3CCCCC3)n2)c1	KDM5B inh 35.5µM
CC(C)S(=O)(=O)N1CCC(Oc2ncccc2C(=O)N(C)C)C1 (centres undefined)	none
CCN(Cc1noc(CC(C)C)n1)C(=O)c1ccc(C2CCCNC2)cc1 (centres undefined)	none
COc1ccc(-c2nn(-c3ccccc3)cc2C2=NN(S(C)(=O)=O)C(c3ccco3)C2)cc1 (centres undefined)	none
Cc1ccc(CC(=O)NCc2nnc3cc(-c4nc(C(C)C)no4)ccn23)cc1	KDM5B inh 25µM
Cc1ccc(CNC(=O)c2nc(SCc3ccccc3F)ncc2Cl)cc1	none
COc1ccc(-c2ccnc(N[C@H]3CO[C@H]4[C@@H]3OC[C@@H]4NC(=O)Nc3cccc(C#N)c3)n2)cc1	KDM5B inh 25µM
CC(C)CC(CNC(=O)Cc1n[nH]c(=O)c2ccccc12)N1CCOCC1 (centres undefined)	none
CC(=O)Nc1ccc(C(=O)CSc2ccc(Cl)cc2)cc1	none
CCOC(=O)c1c(NC(=O)CN2CCc3ccccc32)sc(C(C)=O)c1C	none
CCOc1ccc2c(n1)CCN(C(=O)Nc1ccc(C)c(C)c1)C2	none
O=C(c1ccoc1)N1CCC(c2n[nH]c(=O)n2Cc2ccc(F)cc2)CC1	none
COc1ccc(-c2nnc(SC(C(=O)N3CCOCC3)c3ccccc3)n2C)cc1 (centres undefined)	none
CN(C)C(=O)C1CN(C(=O)CCc2ncc(-c3ccccc3Cl)o2)c2ccccc2O1 (centres undefined)	none
CC(=O)c1ccc(NC(=O)C(C)Sc2nc3nc(C)cc(C)c3c(=O)[nH]2)cc1 (centres undefined)	none
CCc1noc([C@@H]2CC(F)(F)CN2C(=O)c2ccco2)n1	none
O=C(Nc1cccc(C(F)(F)F)c1)N[C@H]1CO[C@H]2[C@@H]1OC[C@@H]2Nc1nccc(-c2ccc(-c3ccccc3)cc2)n1	none
O=C(CCCc1ccccc1)N1CCn2c(nnc2[C@@H]2C[C@@H](O)CN2Cc2ccccc2)C1	none
CN1CC(=O)N(c2ccccc2)Cc2c1ncnc2N1CCOCC1	none
Cc1nc(CN2C[C@H](C(=O)Nc3ccccc3)C[C@@H]2c2ccc(F)cc2)cs1	KDM5B inh 35µM
Cc1oc(-c2nc(C#N)c(N3CCCC3)o2)cc1S(=O)(=O)N(C)C	none
O=C(c1cccnc1)N1CCN(c2nnc3ccc(Cl)cn23)CC1	KDM5B inh 15.8µM
COc1ccc(CCN2CCC(CN(C)C(=O)c3ccccc3SC)CC2)cc1	none
O=C(NCc1ccnc2[nH]ccc12)c1ccncc1	none
CN1C[C@@H](NC(=O)CC(C)(C)CC(=O)O)C[C@H]1c1nc(-c2ccc3c(c2)OCO3)no1	none
